Bioassay records as filed in PubChem.
Compounds with a hit are over-represented: about 1% of the library has one in this group of screens.
JNK3 blocker: blocks human JNK3 kinase activity; purified JNK3 kinase activity, HTS; inhibition, % at 8 µM; P53779; 60,000 tested, 0.61% active; in the data active = inhibition above about 17%
PKA inh: inhibitors of human protein kinase A; P17612; PKA Kemptide phosphorylation, Kinase-Glo ATP luminescence; inhibition, % at 6 µM; 65,000 tested, 0.1% active; AID 524;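 active = inhibition above the screen-wide mean inhibition plus 3 SD, cut at about 21% in these data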
Hsp90 inh: displaces geldanamycin probe from tumor Hsp90 | P07900 | NCI-N417 lysate Hsp90, Cy3B-geldanamycin FP displacement | inhibition, % at 30 µM | 64,000 tested, 0.35% active | AID 429;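 active = inhibition above 50%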
ROCK2 blocker: inhibitors of human Rho kinase 2; purified ROCK2, Kinase-Glo ATP depletion luminescence; inhibition, % at 6 µM; 60,000 tested, 0.35% active;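 active = inhibition above the screen-wide mean inhibition plus 3 SD, cut at about 18% in these data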
Cdc25B inh: inhibitors of human Cdc25B phosphatase. 65,000 tested, 0.1% active. inhibition, %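 (compounds tested at 10 µM final in the well)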. P30305. recombinant Cdc25B, OMFP fluorescence Ex485/Em525; in the data active = inhibition above about 50%
Target sequence (P30305 whole entry, looked up): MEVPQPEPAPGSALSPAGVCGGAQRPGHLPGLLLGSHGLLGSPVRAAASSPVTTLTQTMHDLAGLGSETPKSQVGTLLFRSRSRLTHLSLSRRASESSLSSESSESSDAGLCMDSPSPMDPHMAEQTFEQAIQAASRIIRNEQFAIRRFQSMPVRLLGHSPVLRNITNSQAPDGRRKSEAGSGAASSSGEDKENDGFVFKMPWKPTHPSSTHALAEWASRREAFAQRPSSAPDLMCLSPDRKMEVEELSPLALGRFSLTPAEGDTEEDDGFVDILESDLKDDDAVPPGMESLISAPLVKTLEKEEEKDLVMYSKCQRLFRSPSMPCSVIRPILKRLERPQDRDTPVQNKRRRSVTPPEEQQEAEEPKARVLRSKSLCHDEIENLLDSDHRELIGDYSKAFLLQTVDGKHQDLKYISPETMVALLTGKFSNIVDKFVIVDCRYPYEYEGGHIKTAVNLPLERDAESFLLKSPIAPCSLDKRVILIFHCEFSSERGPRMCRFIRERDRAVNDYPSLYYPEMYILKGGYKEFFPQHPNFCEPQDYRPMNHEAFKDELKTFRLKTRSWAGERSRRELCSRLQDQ
DUSP1 inh: inhibitors of human MKP-1 phosphatase; P28562; recombinant MKP-1, OMFP hydrolysis fluorescence; inhibition, %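 (compounds tested at a single concentration somewhere between 10 and 100 µM)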; 65,000 tested, 0.15% active;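 active = inhibition above about 50%, limit read from the data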
A number is an active result; 0 = inactive; - = not tested or not shown.

SMILES	JNK3 blocker	PKA inh	Hsp90 inh	ROCK2 blocker	Cdc25B inh	DUSP1 inh
N#Cc1sc2nc3c(c(-c4ccco4)c2c1N)CCCC3	17	0	0	0	0	0
C[C@H](NC(=O)/C(C#N)=C/c1ccc(O)c(O)c1)c1ccccc1	-	-	75	-	-	-
CCCc1cc(-c2[nH]ncc2-c2ccc(C(=O)OCC)o2)c(O)cc1O	0	0	0	0	0	0
CC(C)c1nc(SCC(=O)NCc2ccc3c(c2)OCO3)c2c(=O)n(C)c(=O)n(C)c2n1	0	0	0	0	0	0
CCN1C(=O)N(C)C2(c3ccccc3)N(C)C(=O)N(C)C12c1ccccc1 (centres undefined)	0	0	0	0	0	0
Cc1nc2c(OCc3ccccc3)cccn2c1CC#N	-	-	0	-	-	-
CC1CCc2nc(N)c(C#N)c(-c3cccnc3)c2C1 (centres undefined)	-	-	-	-	0	0
Oc1[nH]c2ccccc2c1C=Nc1ccc2c(c1)OCCO2	35	0	0	0	0	0
COc1ccc2nc(C)cc(NN=Cc3cccnc3)c2c1	-	-	0	-	-	-
COc1cccc(Oc2cnc(N)nc2-c2ccc(OC)cc2O)c1	0	0	0	0	0	0
CCN1C(=O)N(CC)C(O)(c2ccccc2)C1(O)c1ccccc1 (centres undefined)	0	0	0	34	0	0
Nc1ncnc2c1ncn2[C@@H]1O[C@H](COP(=O)(O)OP(=O)(O)OP(=O)(O)OP(=O)(O)OC[C@@H]2O[C@H](n3cnc4c(N)ncnc43)C(O)[C@@H]2O)[C@H](O)C1O (some centres undefined)	-	-	0	-	-	-
N#C/C(=C\c1ccc(O)c(O)c1)C(=O)NCCCNC(=O)/C(C#N)=C/c1ccc(O)c(O)c1	-	-	81	-	-	-
Cc1cccc(/N=C/c2c(O)[nH]c3ccccc23)n1	30	0	0	0	0	0
CC1CCc2nc(N)c(C#N)c(-c3ccncc3)c2C1 (centres undefined)	17	0	0	0	0	0
CCCc1cc(-c2[nH]ncc2-c2ccc3c(c2)OCCCO3)c(O)cc1O	0	0	78	0	0	0
CCOc1ccc(/C(O)=C2\C(=O)C(=O)N(c3cc(C)on3)C2c2ccccc2OC)cc1 (centres undefined)	21	0	0	0	0	0
N#CC(C#N)=C(N)/C(C#N)=C/c1ccc(O)cc1	-	-	0	-	-	-
COCCNC(=O)c1nn(-c2cc(OC)cc(OC)c2)c(=O)c2ccccc12	0	0	0	0	0	0
CCCCS(=N)(=O)CC[C@H](N)C(=O)O (some centres undefined)	-	-	0	-	-	-
Cc1cc(C(=O)CN2C(=O)NC3(CCCCC3)C2=O)c(C)n1Cc1ccc2c(c1)OCO2	0	0	0	22	0	0
Cn1c(SCc2ccc(Br)cc2)nnc1-c1ccncc1	0	25	0	0	0	0
CCCc1cc2c(cc1NS(=O)(=O)c1ccc(CCNC(C)=O)cc1)OCO2	0	0	57	0	0	0
CC(C)n1nc(C(=O)OCC(=O)N(C)C2CCS(=O)(=O)C2)c2ccccc2c1=O (centres undefined)	21	0	0	0	0	0
CCOC1(OCC)N=C(N)C2(C#N)C(c3ccc(NC(C)=O)cc3)C12C#N (centres undefined)	0	0	0	26	0	0
SMILES	JNK3 blocker	PKA inh	Hsp90 inh	ROCK2 blocker	Cdc25B inh	DUSP1 inh
COc1ccc(C2C3=C(CCCC3=O)Nc3nc4ccccc4n32)c(OC)c1OC (centres undefined)	0	0	0	0	0	0
O=C(Nc1nnc(CC(=O)N2CCCC2)s1)c1cnccn1	-	0	-	-	0	0
O=C1c2ccccc2C(Nc2ccc3c(c2)OCO3)N1Cc1ccc2c(c1)OCO2 (centres undefined)	0	0	51	0	0	0
Cc1cccc(/N=C/c2c(O)cc(C)oc2=O)n1	0	0	0	0	0	0
N#C/C(=C\c1ccc(O)c(O)c1)C(=O)Nc1ccccc1	-	-	83	-	-	-
COc1ccc(-c2cnc(N)nc2-c2ccc(OC)cc2O)cc1	31	0	0	0	0	0
C[N+](C)(C)CCO	-	-	0	-	-	-
Cc1nn2c(-c3cccc(NC(=O)c4ccco4)c3)nnc2c2ccccc12	0	0	0	0	0	51
O=C1C(C=Nc2ccccc2O)=C(O)c2ccccc21	35	0	0	0	0	0
NCC1OC(O[C@@H]2[C@H](O)C(OC3C(O)C(N)CC(N)C3OC3OC(CO)C(O)C(O)C3N)O[C@@H]2CO)C(N)C(O)C1O (some centres undefined)	-	-	0	-	-	-
COc1cc(NC(=O)C2CC(c3cccc(OC)c3OC)=NO2)cc(OC)c1OC (centres undefined)	69	0	0	0	0	0
COc1ccc(C(C)=O)cc1COC(=O)c1c(C)noc1C	24	0	0	0	0	0
C[C@@H](NC(=O)/C(C#N)=C/c1ccc(O)c(O)c1)c1ccccc1	-	-	77	-	-	-
Cn1c(C(=O)NCc2ccco2)cc2c(=O)[nH]c3ccccc3c21	47	0	0	0	0	0
CC(C)c1nnc(NC(=O)CSc2nc3ccccc3s2)s1	0	0	0	0	0	0
c1coc(-c2nc3c4c5c(sc4ncn3n2)CCCC5)c1	0	0	0	0	0	0
CCOC(=O)c1ccc2[nH]c3c(c2c1)CCCCC3=O	24	0	0	0	0	0
CCn1c(=O)cc(SCC(=O)Nc2ccccc2N2CCN(C)CC2)c2ccccc21	0	0	0	0	0	0
CCOc1cccc2cc(-c3nnc(-c4ccccc4)o3)c(=O)oc12	0	0	0	0	0	0
Cc1nnc(SCCn2c(N3CC(C)CC(C)C3)nc3c2c(=O)n(C)c(=O)n3C)s1 (centres undefined)	0	0	68	0	0	0
C=C(C)COc1ccc(-c2nc(N)ncc2-c2ccc(OC)cc2)c(O)c1	23	0	0	0	0	0
CCOc1ccc(S(=O)(=O)Nc2ccc3c(c2)OCO3)c2cccnc12	0	0	54	0	0	0
Cc1cc(C(=O)NCc2ccco2)cs1	0	0	-	0	0	0
COc1cc(OC)cc(-n2nc(C(=O)NCCCN3CCOCC3)c3ccccc3c2=O)c1	0	0	0	0	76	0
CC(C)OC(=O)CSc1nc2ccccc2s1	0	0	93	0	0	0
SMILES	JNK3 blocker	PKA inh	Hsp90 inh	ROCK2 blocker	Cdc25B inh	DUSP1 inh
C=C(C)COc1ccc(-c2ncncc2Oc2ccc(OC)cc2)c(O)c1	0	0	0	0	0	0
O=C1c2ccccc2C(Nc2cccnc2)N1Cc1ccc2c(c1)OCO2 (centres undefined)	0	0	0	0	0	0
CN(C(=O)CCCOc1ccc2[nH]c(=O)ccc2c1)C1CCCCC1	-	-	0	-	-	-
OC[C@H]1O[C@@H](n2cnc3c(NC4CCCC4)ncnc32)C(O)[C@H]1O (some centres undefined)	-	-	0	-	-	-
COc1ccc(N2C(=O)CSC23C(=O)N2CCCc4cccc3c42)cc1 (centres undefined)	0	0	67	0	0	0
COc1cc(C2=NOC(C(=O)Nc3ccc(C(C)=O)cc3)C2)cc(OC)c1OC (centres undefined)	0	0	0	0	0	0
